According to PubChem BioAssay (Tox21):
Results filed as inconclusive are left out. Active and inactive are the calls of the source. Unless noted, calls come from the whole dose curve; as a rule, active = well fitted curve in the direction sought with a large enough effect in the repeat runs; inconclusive = weak or mixed curves; inactive = no such curve, though single readings can be large; an effect the other way counts as inactive or inconclusive.

Key:
[1] = qHTS assay to identify small molecule agonists of the estrogen receptor alpha (ER-alpha) signaling pathway in the presence of an antagonist - cell viability counter screen (AID 1259386);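 note: cells exposed to compounds for 22 h at 37 °C before the viability read; nearly all actives have a fitted effect of over 30% in size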; note: potency is the fitted concentration of half-maximal effect
How it was run: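 Cells are starved of estrogens for 5 days in charcoal-stripped serum, seeded for 24hr and co-treated with ICI-182,780 (10.0nM final) and test compounds. After 22hr at 37C, viability is read as CellTiter-Fluor fluorescence.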

[2] = target: Progesterone receptor (Homo sapiens) (UniProt P06401); experiment: qHTS assay to identify small molecule agonists of the progesterone receptor (PR) signaling pathway (AID 1346784; calls by dose curve; note: nearly all actives have a fitted effect of over 30% in size; note: potency is the fitted concentration of half-maximal effect)
Chain of Progesterone receptor (Homo sapiens) (P06401 whole entry, looked up): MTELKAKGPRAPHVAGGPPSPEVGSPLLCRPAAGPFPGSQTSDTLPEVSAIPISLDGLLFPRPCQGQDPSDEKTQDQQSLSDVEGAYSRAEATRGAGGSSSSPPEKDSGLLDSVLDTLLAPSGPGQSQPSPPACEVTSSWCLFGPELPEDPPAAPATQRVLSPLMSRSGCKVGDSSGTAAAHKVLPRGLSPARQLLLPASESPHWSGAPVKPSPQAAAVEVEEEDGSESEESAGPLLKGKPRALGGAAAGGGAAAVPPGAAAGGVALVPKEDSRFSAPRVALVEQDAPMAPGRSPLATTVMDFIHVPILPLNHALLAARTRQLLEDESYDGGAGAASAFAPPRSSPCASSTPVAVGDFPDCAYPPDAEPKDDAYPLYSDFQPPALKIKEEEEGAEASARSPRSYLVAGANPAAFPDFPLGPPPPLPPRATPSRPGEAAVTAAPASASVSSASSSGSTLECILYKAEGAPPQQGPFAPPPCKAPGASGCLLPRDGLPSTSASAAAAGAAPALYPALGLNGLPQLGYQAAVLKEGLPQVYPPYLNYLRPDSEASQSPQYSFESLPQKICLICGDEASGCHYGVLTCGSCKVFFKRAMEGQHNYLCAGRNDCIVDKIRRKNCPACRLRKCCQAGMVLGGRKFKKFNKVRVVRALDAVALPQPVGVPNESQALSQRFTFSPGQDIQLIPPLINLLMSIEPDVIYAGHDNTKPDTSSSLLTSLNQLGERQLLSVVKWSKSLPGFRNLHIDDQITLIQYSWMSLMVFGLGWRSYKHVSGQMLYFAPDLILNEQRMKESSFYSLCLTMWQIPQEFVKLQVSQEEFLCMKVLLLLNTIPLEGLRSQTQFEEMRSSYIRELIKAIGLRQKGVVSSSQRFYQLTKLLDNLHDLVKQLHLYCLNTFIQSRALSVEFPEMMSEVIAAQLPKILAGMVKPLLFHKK
How it was run: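 Compounds were tested for PR agonism in HEK 293T cells bearing a beta-lactamase gene under UAS control. Treatment lasted 16 hr at 37C; signal came from fluorescence of a FRET substrate.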

[3] = qHTS assay to identify small molecule antagonists of the TGF-beta/Smad signaling pathway - cell viability counter screen (AID 1346824); note: nearly all actives have a fitted effect of over 50% in size; note: potency is the fitted concentration of half-maximal effect
How it was run: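 SBE-bla HEK 293T cells were plated overnight at 37 C, then given compounds in DMSO plus TGF-beta1 (added as 0.25 ng/mL solution) for 5 hr. After the bla read, CellTiter-Glo was added to the same wells and luminescence read after 30 min at room temperature.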

[4] = qHTS assay to identify small molecule agonists of the TGF-beta/Smad signaling pathway - cell viability counter screen (AID 1346829); note: nearly all actives have a fitted effect of over 45% in size; note: potency is the fitted concentration of half-maximal effect
How it was run: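 HEK 293T SBE-bla line, 5 hr compound exposure at 37 C, multiplexed CellTiter-Glo viability read by luminescence.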

[5] = target: Thyrotropin-releasing hormone receptor (Homo sapiens) (UniProt P34981); experiment: qHTS assay to identify small molecule antagonists of the thyrotropin-releasing hormone receptor (TRHR) signaling pathway (AID 1346877; active = well fitted inhibition curve with a large enough effect in the repeat runs, not every such curve was filed as active; note: potency is the fitted concentration of half-maximal effect)
Chain of Thyrotropin-releasing hormone receptor (Homo sapiens) (P34981 whole entry, looked up): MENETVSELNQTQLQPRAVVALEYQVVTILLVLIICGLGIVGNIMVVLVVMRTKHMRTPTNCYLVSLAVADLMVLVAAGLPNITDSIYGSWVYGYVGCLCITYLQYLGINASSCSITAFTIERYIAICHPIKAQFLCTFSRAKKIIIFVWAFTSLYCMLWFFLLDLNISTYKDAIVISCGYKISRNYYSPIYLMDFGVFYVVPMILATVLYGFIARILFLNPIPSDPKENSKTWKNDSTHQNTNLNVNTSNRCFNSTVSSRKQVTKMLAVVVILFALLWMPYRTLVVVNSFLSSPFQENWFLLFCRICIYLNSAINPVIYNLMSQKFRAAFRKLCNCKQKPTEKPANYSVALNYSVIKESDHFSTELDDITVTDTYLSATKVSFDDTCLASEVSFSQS
How it was run: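 Cells (TRHR-HEK293) are plated and kept 18 h at 37 °C/5% CO2. A calcium-sensitive dye is added for 2 h, compound follows for 5 min at room temperature, and TRH is then given at 1 nM final.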

[6] = target: Thyrotropin-releasing hormone receptor (Homo sapiens) (UniProt P34981); experiment: qHTS assay to identify small molecule agonists of the thyrotropin-releasing hormone receptor (TRHR) signaling pathway (AID 1346891; calls by dose curve; note: potency is the fitted concentration of half-maximal effect; for activation: series mostly up to about 58 µM)
How it was run: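 Screening of agonists relied on calcium signalling in HEK293 cells expressing human TRHR: dye loading 2 h at 37 °C preceded compound addition and a 3-min fluorescence time course.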

[7] = target: Progesterone receptor (Homo sapiens) (UniProt P06401); experiment: qHTS assay to identify small molecule antagonists of the progesterone receptor (PR) signaling pathway (AID 1346795; active = well fitted inhibition curve with a large enough effect in the signal ratio in the repeat runs, not every such curve was filed as active; the % refers to the signal ratio; note: potency is the fitted concentration of half-maximal effect)
How it was run: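 In HEK293T cells bearing the PR-UAS-bla reporter, compound effects on promegestone-driven (1 nM) beta-lactamase expression are assessed after 16 hr using a fluorescent FRET substrate incubated 2 hr at room temperature.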

[8] = qHTS assay to identify small molecule antagonists of the progesterone receptor (PR) signaling pathway - cell viability counter screen (AID 1346798); note: nearly all actives have a fitted effect of over 50% in size; note: potency is the fitted concentration of half-maximal effect
How it was run: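 Following a 4 hr attachment, PR-UAS-bla HEK293T cells in charcoal-stripped FBS medium were exposed to compounds with R5020 for 16 hr; CellTiter-Glo was added and luminescence read after 30 min at room temperature.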

[9] = qHTS assay to identify small molecule agonists of the progesterone receptor (PR) signaling pathway - cell viability counter screen (AID 1346799; calls by dose curve; note: nearly all actives have a fitted effect of over 45% in size; note: potency is the fitted concentration of half-maximal effect)
How it was run: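 Here, 3,000 PR-UAS-bla HEK293T cells per well were treated with compounds for 16 hr after a 6 hr preincubation at 37C and 5% CO2; cell viability is the CellTiter-Glo luminescence signal.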

[10] = qHTS assay to identify small molecule agonists of the TGF-beta/Smad signaling pathway (AID 1346859; active = well fitted activation curve with a large enough effect in the signal ratio in the repeat runs, not every such curve was filed as active; the % refers to the signal ratio; note: series mostly up to about 77 µM)
How it was run: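 Each well held 4,000 SBE-bla HEK 293T cells incubated overnight before compound addition; 5 hr later the cleavable FRET substrate went on for 2 hr at room temperature, and fluorescence was read at two emissions.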

Measured: Potency

CCCCC(CC)COC(=O)c1ccccc1C(=O)OCC(CC)CCCC (stereo not drawn)
inactive: [1] | [3] | [4] | [5] | [6]
active: [2] 43300 nM

BrCCCBr
not listed: [2]
inactive: all other assays above

N#Cc1ccc(N(CC(N)=O)CC(F)(F)F)cc1C(F)(F)F
not listed: [7]
inactive: all other assays above

CC(C)c1c(CN(C)C(C)Cc2ccccc2)n(C)n(-c2ccccc2)c1=O (stereo not drawn)
inactive: [1] | [2] | [3] | [4] | [5] | [6]

O=S1(=O)OCC2C(CO1)C1(Cl)C(Cl)=C(Cl)C2(Cl)C1(Cl)Cl (stereo not drawn)
not listed: [7] | [10]
inactive: all other assays above

CC(Cl)CCl (stereo not drawn)
not listed: [5] | [6] | [7]
inactive: all other assays above

c1csc(-c2ccc(-c3cccs3)s2)c1
not listed: [7] | [10]
inactive: all other assays above

COC(=O)C(C)N(C(=O)c1ccco1)c1c(C)cccc1C (stereo not drawn)
inactive: [1] | [2] | [9] | [3] | [4] | [10]

CCC[CH2][Sn]([CH2]CCC)([CH2]CCC)[O][Sn]([CH2]CCC)([CH2]CCC)[CH2]CCC
active: [1] 475 nM | [7] 752 nM | [8] 1680 nM | [9] 1890 nM | [3] 1510 nM | [4] 1510 nM | [5] 1050 nM | [6] 1350 nM

Cc1ccc2cc3c(ccc4ccccc43)c3c2c1CC3
not listed: [7] | [10]
inactive: all other assays above

CC(C)C(Nc1ccc(C(F)(F)F)cc1Cl)C(=O)OC(C#N)c1cccc(Oc2ccccc2)c1 (stereo not drawn)
inactive: [1] | [2] | [8] | [3] | [10]

CCOP(=O)(Sc1ccccc1)Sc1ccccc1
not listed: [5] | [6] | [7]
inactive: all other assays above

ClC1(Cl)C2(Cl)C3(Cl)C4(Cl)C(Cl)(Cl)C5(Cl)C3(Cl)C1(Cl)C5(Cl)C24Cl (stereo not drawn)
not listed: [2] | [9]
inactive: all other assays above

Cc1cc(C2CC2)nc(Nc2ccccc2)n1
active: [7] 30600 nM
inactive: [1] | [3] | [4] | [10]

CC(=O)C(Cl)C(=O)N(C)C (stereo not drawn)
not listed: [2] | [6] | [8]
inactive: all other assays above

CCCCn1cc[n+](C)c1 (tested in a mixture with another compound)
inactive: [1] | [8] | [9] | [3] | [4] | [10]
